Shown are actives, neighbours in structure and some others; about 1.2% of the full set was active somewhere.
PG9 binder – small molecules binding HIV-1 gp120 antibody PG9; TR-FRET gp120-PG9 antibody binding; inhibition, % at 6.7 µM; 360,000 tested, 0.43% active; in the data active = inhibition above about 8.5%
PKA-R1A activ – PKA-R1A complex activation | P00514+P68181 | PKA-R1A dissociation, Cy5-IP20 fluorescence polarization; scaled: DMSO 0%, 113 µM cGMP 100% | activation, % at 11.4 µM | 340,000 tested, 0.083% active | AID 504707;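 active = percent activation above the mean of all tested compounds plus 3 SD, cut at about 19% in these data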;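 also: higher means more PKAc released from R1A so a rise in polarization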
NR1D1 modulator – modulators of human Rev-erb alpha DNA binding; Rev-erbα–FITC-DNA binding, fluorescence polarization, 90 min; activity, % at 10 µM; AID 1259318; P20393; 370,000 tested, 0.79% active;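 active = activity above about 14%, limit read from the data; passing the limit was not always enough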
Target sequence (P20393 whole entry, looked up): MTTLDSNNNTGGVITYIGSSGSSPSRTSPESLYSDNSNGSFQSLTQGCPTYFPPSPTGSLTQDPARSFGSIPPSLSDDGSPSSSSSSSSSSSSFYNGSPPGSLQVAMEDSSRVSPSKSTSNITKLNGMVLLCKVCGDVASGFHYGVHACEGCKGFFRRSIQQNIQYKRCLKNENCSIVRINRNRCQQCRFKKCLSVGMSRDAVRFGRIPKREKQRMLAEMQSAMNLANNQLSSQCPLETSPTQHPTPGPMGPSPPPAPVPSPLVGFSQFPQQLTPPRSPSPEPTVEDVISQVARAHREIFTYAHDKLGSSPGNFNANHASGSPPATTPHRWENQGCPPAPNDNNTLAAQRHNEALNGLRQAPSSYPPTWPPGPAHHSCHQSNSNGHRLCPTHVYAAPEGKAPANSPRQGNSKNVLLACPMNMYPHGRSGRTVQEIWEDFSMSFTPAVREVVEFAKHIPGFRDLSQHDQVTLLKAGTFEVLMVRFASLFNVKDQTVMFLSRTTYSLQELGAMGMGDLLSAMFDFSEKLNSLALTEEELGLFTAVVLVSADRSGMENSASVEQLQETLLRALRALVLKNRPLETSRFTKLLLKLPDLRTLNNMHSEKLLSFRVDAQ
PKA-R2B activ – PKA-R2B complex activation; P22694+P31323; PKA-R2B holoenzyme dissociation, Cy5-IP20 fluorescence polarization; R2B truncated from residue 108, S112A mutant; 0% DMSO only, 100% 113 µM cGMP; activation, % at 11.4 µM; 340,000 tested, 0.079% active; AID 504700;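 active = activation above a cutoff set at the mean over all compounds plus 3 SD, cut at about 18% in these data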;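 also: higher means more holoenzyme dissociation and a rise in polarization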
R1A FP artifact – counter-screen for PKA-R1A activators: fluorescence polarization artifacts | shares compounds with PKA-R1A activ | Cy5-IP20 peptide alone, fluorescence polarization artifact counterscreen | activation, % at 11.4 µM | 280 tested, 7% active;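 active = mean activation over triplicate runs exceeds the adjusted cutoff derived for the parent primary screen, cut at about 19% in these data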;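 also: no PKA protein present so any polarization rise reflects compound interference; higher means stronger polarization artifact and likely false positive in parent screen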
PKA-R1A act conf – confirmation of PKA-R1A complex activators; activation, % at 11.4 µM; AID 504800; 280 tested, 9% active; Cy5-IP20 fluorescence polarization, PKA-R1A holoenzyme dissociation; shares compounds with PKA-R1A activ;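 active = mean activation over replicate wells exceeds the adjusted hit threshold taken from the earlier primary screen, cut at about 20% in these data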
Of the large screens only hits and unclear results are named; the others gave an inactive call (follow-up assays come after a bar, where shown).

O=C(CCc1ccccc1-c1ccccc1CCNC(=O)c1c(F)cccc1F)NCc1ccccc1	none (no result: PG9 binder, PKA-R1A activ, PKA-R2B activ)
Cc1ccc(N(Cc2cc3ccccc3[nH]c2=O)S(=O)(=O)c2ccccc2)cc1	none
COc1ccccc1CNC(=O)C(C)NS(=O)(=O)c1ccccc1 (stereo not given)	PKA-R1A activ 19 | R1A FP artifact inactive | PKA-R1A act conf inactive
O=C(O)CN1C(=O)/C(=C\c2cc(Br)ccc2OCc2ccc([N+](=O)[O-])cc2)SC1=S	PKA-R1A activ 25 | R1A FP artifact inactive | PKA-R1A act conf inactive
CC(=O)c1nn(-c2ccccc2)cc1C(=O)c1cccc(Br)c1	none
CC(C)[C@@H](CO)N(Cc1cn(Cc2ccccc2)nn1)S(=O)(=O)c1ccccc1Br	none (no result: PG9 binder, PKA-R1A activ, PKA-R2B activ)
CCOc1ccc(-c2csc(N3CCC(C(N)=O)CC3)n2)cc1	none (no result: PG9 binder, PKA-R1A activ, PKA-R2B activ)
O=C(NCc1nc2ccccc2[nH]1)C1=C[C@H](c2ccc(C(F)(F)F)cc2)C[C@H](OCc2ccc(CO)cc2)O1	PKA-R1A activ 20 | R1A FP artifact 29 | PKA-R1A act conf inactive
Fc1ccc(Nc2nc(-c3ccncc3)nc3ccccc23)cc1	none
[O-][n+]1ccccc1SCc1ccccc1	PKA-R1A activ 19 | R1A FP artifact inactive | PKA-R1A act conf inactive
Cc1ccc(NC(=O)c2cncc(Br)c2)c([N+](=O)[O-])c1	PKA-R1A activ 23 | R1A FP artifact inactive | PKA-R1A act conf inactive
O=C(CSc1nnc(-c2ccccc2)n1-c1ccc(Cl)cc1)c1ccc(F)cc1	none (no result: PG9 binder, PKA-R1A activ, PKA-R2B activ)
CNC(=O)COC(=O)c1ccc(OCC(=O)Nc2ccccc2OC)c(OC)c1	PKA-R1A activ 22 | R1A FP artifact inactive | PKA-R1A act conf inactive
O=P(CCCCCCCCCP(=O)(c1ccccc1)c1ccccc1)(c1ccccc1)c1ccccc1	none
COc1ccccc1N1CCN(C(=O)c2cc(S(=O)(=O)N3CCOCC3)ccc2C)CC1	PKA-R1A activ 19 | R1A FP artifact inactive | PKA-R1A act conf inactive
CC[n+]1c(P(=O)([O-])c2ccccc2)[nH]c2ccccc21	PKA-R1A activ 21 | R1A FP artifact inactive | PKA-R1A act conf inactive
COC(=O)C12CCCN1C1C(=O)N(Cc3ccc(C(N)=O)cc3)CC1C2 (stereo not given)	none (no result: PG9 binder, PKA-R1A activ, PKA-R2B activ)
O=C(Cn1nnc2c(cnn2-c2ccccc2)c1=O)N1CCN(c2ccccc2F)CC1	PKA-R1A activ 19 | R1A FP artifact inactive | PKA-R1A act conf inactive
O=C(Nc1cccc(Cl)c1)Nc1nnc(-c2ccncc2)s1	PKA-R1A activ 22 | R1A FP artifact 26 | PKA-R1A act conf 26
CCOc1ccc2[nH]c3c(=O)n(CCc4ccc(OC)cc4)cnc3c2c1	none
Cc1cc(=O)[nH]c(SCc2nnc(-c3ccccc3)o2)n1	none
CCOc1ccc(-c2nnn(CCC(=O)O)n2)cc1OC	PKA-R1A activ 19 | R1A FP artifact inactive | PKA-R1A act conf inactive
O=C(NCc1ccccc1)c1cccc(NC(=O)c2ccco2)c1	PKA-R1A activ 22 | R1A FP artifact inactive | PKA-R1A act conf inactive
COC(=O)[C@]12C[C@H](CC(=O)NCC34CC5CC(CC(C5)C3)C4)C(=O)N(Cc3ccco3)C1=C[C@H](COCc1ccccc1)O[C@@H]2C	none (no result: PG9 binder, PKA-R1A activ, PKA-R2B activ)
Cc1cc(C)n2nc(SCC(=O)c3ccc[nH]3)nc2n1	PKA-R1A activ 22 | R1A FP artifact inactive | PKA-R1A act conf inactive
Cn1c(SCC(=O)Nc2nc3ccccc3s2)nnc1-c1ccccc1	none
CN(CCOc1ccc(Cl)cc1)C(=O)c1ccccc1SCC(=O)N1CCCC1	PKA-R1A activ 21 | R1A FP artifact inactive | PKA-R1A act conf inactive
Cc1ccc(NC(=O)CSc2nc3ccccc3c(=O)n2CC2CCCO2)cc1 (stereo not given)	PKA-R1A activ 19 | R1A FP artifact inactive | PKA-R1A act conf inactive
Cn1c(SCC(=O)Nc2nnc(-c3ccccc3)o2)nnc1C1CC1	PKA-R1A activ 19 | R1A FP artifact inactive | PKA-R1A act conf inactive
Cc1ccccc1NC(=O)NNC(=O)c1ccc2ccccc2c1O	none
Cc1ccc(-c2nnc(NC(=O)COc3ccc(F)cc3Cl)o2)cc1C	none (no result: PG9 binder, PKA-R1A activ, PKA-R2B activ)

Screening data (PubChem)
